In PubChem BioAssay (NCI) one finds growth data, which are given here for eight molecules.

About 83,000 compounds went through this panel and 20% of them were active in at least one assay; those are over-represented in the sample as a whole.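 Cells were grown in 96-well plates and exposed to the test compound at a single concentration for 48 hours; results are reported as percent growth, with values below 10 considered active.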 Unmarked numbers belong to inactive results. The source made the active and inactive calls.

What all share (test): NCI-60 one-dose screen, 48 h (100 = growth as untreated, 0 = no growth, -100 = all killed)
One test relates to DU-145 prostate. The conditions noted are these: 10 µM unless noted.
Another test deals with K-562 leukemia. The conditions noted are these: 10 µM unless noted.
For a further test, the system named is MALME-3M melanoma. The conditions noted are these: 10 µM unless noted.
The subject of another test is RXF 393 renal. The conditions noted are these: 10 µM unless noted.
The next test deals with SF-268 CNS. The conditions noted are these: 10 µM unless noted.
A further test concerns SF-295 CNS. The conditions noted are these: 10 µM unless noted.
Another test relates to SF-539 CNS. The conditions noted are these: 10 µM unless noted.
In the next test the test system is UACC-257 melanoma. The conditions noted are these: 10 µM unless noted.
The next test deals with M14 melanoma. The conditions noted are these: 10 µM unless noted.
A further test has as its system HCT-15 colon. The conditions noted are these: 10 µM unless noted.
The next test relates to HT29 colon. The conditions noted are these: 10 µM unless noted.
The test system of a further test is SNB-75 CNS. The conditions noted are these: 10 µM unless noted.
The next test deals with SNB-19 CNS. The conditions noted are these: 10 µM unless noted.
The test system of a further test is U251 CNS. The conditions noted are these: 10 µM unless noted.
For another test, the system named is PC-3 prostate. The conditions noted are these: 10 µM unless noted.
The next test relates to SK-MEL-5 melanoma. The conditions noted are these: 10 µM unless noted.
For another test, the system named is UACC-62 melanoma. The conditions noted are these: 10 µM unless noted.
The subject of a further test is SK-MEL-28 melanoma. The conditions noted are these: 10 µM unless noted.
The next test relates to MDA-MB-231 breast. The conditions noted are these: 10 µM unless noted.
The subject of a further test is LOX IMVI melanoma. The conditions noted are these: 10 µM.

With `CCCCOc1ccc(NC(=O)c2sc3nc(C)ccc3c2N)cc1`, the growth was 46.4% in the test with DU-145 prostate; 9.87% (active) with K-562 leukemia; 23.3% in the test on MALME-3M melanoma; -20.7% (active) in the test with RXF 393 renal; 29.8% in the test on SF-268 CNS; -54% (active) in the test on SF-295 CNS. Besides, the growth was -99.7% (active) in the test on SF-539 CNS; 54.1% in the test with UACC-257 melanoma; 59.9% in the test on M14 melanoma; 36.7% in the test on HCT-15 colon; 40.2% in the test on HT29 colon; -17.3% (active) in the test with SNB-75 CNS. Further, the growth is 0.979% (active) in the test on SNB-19 CNS; 0.73% (active) with U251 CNS; 36.8% in the test on PC-3 prostate; 3.73% (active) with SK-MEL-5 melanoma; 40% in the test with UACC-62 melanoma.
In the case of `CC1=C(C(=O)c2ccccc2)C(c2cccc3ccccc23)n2c(nc3ccccc32)N1` (stereo not drawn), the growth is 67.3% with DU-145 prostate; 39.3% with K-562 leukemia; 57.4% in the test with MALME-3M melanoma; 76.4% in the test on RXF 393 renal; 60.1% in the test with SF-268 CNS; 76.9% with SF-295 CNS. Moreover, the growth with SF-539 CNS is 1.2% (active); with UACC-257 melanoma, 84%; in the test with M14 melanoma, 73.5%; in the test with HCT-15 colon, 70.3%; in the test on HT29 colon, 50.5%; in the test with SNB-75 CNS it was 60.3%. Further, the growth in the test on SNB-19 CNS was 66.1%; in the test with U251 CNS, 17%; with PC-3 prostate it was 53.2%; with SK-MEL-5 melanoma it was 62.1%; with UACC-62 melanoma it was 37.5%.
For `COc1ccc2cc([C@H](C)C(=O)N/N=C/c3ccc(Br)cc3)ccc2c1`, the growth in the test with DU-145 prostate was 108%; with K-562 leukemia, 100%; with MALME-3M melanoma it was 95.3%; with RXF 393 renal, 100%; in the test on SF-268 CNS it was 99.5%; in the test with SF-295 CNS, 98.8%. Further, the growth in the test on SF-539 CNS is 102%; in the test on UACC-257 melanoma it was 110%; in the test with M14 melanoma, 102%; with HCT-15 colon it was 101%; in the test on HT29 colon, 106%; in the test on SNB-75 CNS, 71.4%. In addition, the growth in the test with SNB-19 CNS was 98.8%; in the test on U251 CNS, 100%; with PC-3 prostate, 106%; in the test with SK-MEL-5 melanoma it was 99.9%; with UACC-62 melanoma, 95.6%; with SK-MEL-28 melanoma, 108%.
Regarding `O=c1cc(-c2ccccc2)oc2cc(OCCCC[P+](c3ccccc3)(c3ccccc3)c3ccccc3)cc(O)c12`, the growth in the test with DU-145 prostate is -94.8% (active); in the test with K-562 leukemia, -24.1% (active); in the test with MALME-3M melanoma, -88% (active); in the test with MDA-MB-231 breast it was -32.2% (active); in the test with SF-268 CNS it was -59% (active); with SF-295 CNS it was -96.1% (active). Also, the growth was -95.7% (active) in the test on SF-539 CNS; -91% (active) in the test with UACC-257 melanoma; -70.1% (active) with M14 melanoma; -94.2% (active) in the test with HCT-15 colon; -65% (active) in the test on HT29 colon; -80.7% (active) with SNB-75 CNS. In addition, the growth is -44.5% (active) with SNB-19 CNS; -57.4% (active) with U251 CNS; -87.3% (active) in the test on PC-3 prostate; -98.4% (active) in the test on SK-MEL-5 melanoma; -59.5% (active) with UACC-62 melanoma; -90.1% (active) with LOX IMVI melanoma. For the same molecule, in the test with SK-MEL-28 melanoma, the growth was -98.4% (active).
For the molecule `N/C(=N\c1nc2ccccc2s1)NC(=O)NCCCCCCO`, the growth was 56.7% in the test with DU-145 prostate; 23.4% in the test with K-562 leukemia; 54% with MALME-3M melanoma; 43.6% with RXF 393 renal; 61.6% in the test with SF-268 CNS; 21.4% in the test on SF-295 CNS. For the same molecule, the growth in the test on SF-539 CNS is 64.8%; in the test on UACC-257 melanoma, 29.2%; in the test on M14 melanoma, 67.3%; with HCT-15 colon it was 57.7%; with HT29 colon it was 76.2%; with SNB-75 CNS, 20.6%. In addition, the growth with SNB-19 CNS is 51.6%; with U251 CNS, 69%; with PC-3 prostate, 47.3%; in the test on SK-MEL-5 melanoma, -3.23% (active); in the test with UACC-62 melanoma, 49.1%; in the test on SK-MEL-28 melanoma, 76.5%.
Consider `COc1cc(CNC(=O)/C=C/c2ccc3c(c2)OCO3)ccc1OCc1cn(-c2ccc([N+](=O)[O-])cc2)nn1`, for which the growth with DU-145 prostate was 103%; in the test on K-562 leukemia, 92.8%; in the test on MALME-3M melanoma it was 87.6%; with RXF 393 renal, 72.2%; in the test on SF-268 CNS it was 86.9%; with SF-295 CNS, 88%. Besides, the growth with SF-539 CNS was 79.8%; in the test on UACC-257 melanoma it was 91.5%; in the test on M14 melanoma, 92.9%; in the test with HCT-15 colon, 97.3%; with HT29 colon, 121%; in the test on SNB-75 CNS, 106%. For the same molecule, the growth in the test on SNB-19 CNS is 86.5%; in the test on U251 CNS, 96.2%; with PC-3 prostate, 103%; in the test on SK-MEL-5 melanoma, 89.3%; with UACC-62 melanoma, 78.9%; with SK-MEL-28 melanoma, 99.9%.
On to `CCCCCCn1c(O)c(N=Nc2nc(-c3cc4ccccc4oc3=O)cs2)c2ccccc21`, for which the growth in the test on DU-145 prostate was 10.1%; in the test with K-562 leukemia, 29.8%; in the test with MALME-3M melanoma it was -72.1% (active); in the test with MDA-MB-231 breast it was -65.6% (active); with SF-268 CNS, 11%; in the test on SF-295 CNS it was 47.8%. Also, the growth with SF-539 CNS was 56.1%; in the test on UACC-257 melanoma it was 46.3%; with M14 melanoma it was -4.72% (active); in the test with HCT-15 colon it was 36.7%; with HT29 colon, -39.7% (active); with SNB-75 CNS it was 81.4%. Also, the growth was 40% in the test on SNB-19 CNS; -57.5% (active) in the test with U251 CNS; -2.73% (active) in the test with PC-3 prostate; -64.8% (active) in the test on SK-MEL-5 melanoma; -2.7% (active) in the test on UACC-62 melanoma; -63.9% (active) in the test with LOX IMVI melanoma. Further, in the test with SK-MEL-28 melanoma, the growth is -39.3% (active).
On to `CCOc1ccc(-c2c(C#N)c(-c3ccc(Cl)cc3)nc3n[nH]c(-c4ccc(Cl)cc4)c23)cc1OC`, for which the growth was 64.9% in the test with DU-145 prostate; 9.47% (active) in the test on K-562 leukemia; 46.7% in the test on MALME-3M melanoma; 47.4% in the test on RXF 393 renal; 72.9% in the test on SF-268 CNS; 75.7% with SF-295 CNS. For the same molecule, the growth was 62.6% with SF-539 CNS; 54.4% with UACC-257 melanoma; 60% in the test on M14 melanoma; 19.6% in the test with HCT-15 colon; 34.2% in the test with HT29 colon; 58.5% in the test with SNB-75 CNS. Moreover, the growth with SNB-19 CNS is 77%; with U251 CNS, 62.9%; in the test on PC-3 prostate, 28%; with SK-MEL-5 melanoma, 28.2%; with UACC-62 melanoma it was 68.5%.
